Results from the supplement of paper PMC13380429.

What was measured:
[1] = tested on: Vero E6 infected with SARS-CoV-2; test: morphology score (similarity to uninfected cells); higher = more like uninfected cells; conditions: 24 h
[2] = tested on: Vero E6 infected with SARS-CoV-2; test: SARS-CoV-2 infection rate relative to infected DMSO; higher = more infection, active = 60 or less; conditions: 24 h

| Structure (SMILES) | morphology score [1] | SARS-CoV-2 infection rate [2] |
| --- | --- | --- |
| CN[C@@H]1[C@@H](O)[C@@H](O[C@@H]2[C@@H](O)[C@H](O[C@H]3O[C@H](CN)[C@@H](O)[C@H](O)[C@H]3O)[C@@H](N)C[C@H]2NC(=O)[C@@H](O)CN)OC[C@]1(C)O [isepamicin] (10 µM) | 0.0671 | 109% (inactive) |
| CCN1CCCC1CNC(=O)c1cc(S(=O)(=O)CC)c(N)cc1OC (stereo unspecified) [amisulpride] (10 µM) | 0.114 | 105% (inactive) |
| O=C(O)c1ccc(OCCn2ccnc2)cc1 [dazoxiben] (10 µM) | 0.196 | 99% (inactive) |
| Cc1ccc(-c2n[nH]c3c2C(c2cccc(O)c2)N(c2ccc(C(=O)O)cc2)C3=O)cc1 (stereo unspecified) (10 µM) | 0.169 | 91.5% (inactive) |
| COc1cc(N2CCOCC2)ccc1Nc1ncc(Cl)c(Nc2ccccc2NS(C)(=O)=O)n1 (10 µM) | -0.034 | 103% (inactive) |
| CCCCCOc1ccc(-c2ccc(-c3ccc(C(=O)N[C@H]4C[C@@H](O)[C@@H](O)NC(=O)[C@@H]5[C@@H](O)[C@@H](C)CN5C(=O)[C@H]([C@@H](C)O)NC(=O)[C@H]([C@H](O)[C@@H](O)c5ccc(O)cc5)NC(=O)[C@@H]5C[C@@H](O)CN5C(=O)[C@H]([C@@H](C)O)NC4=O)cc3)cc2)cc1 [anidulafungin] (10 µM) | -0.164 | 110% (inactive) |
| Fc1ccc2nc(CCC#Cc3ccccn3)cn2c1 [dipraglurant] (10 µM) | 0.0385 | 103% (inactive) |
| COC(=O)C1=C(C)NC(C)=C(C(=O)OCCN(C)Cc2ccccc2)C1c1cccc([N+](=O)[O-])c1 (stereo unspecified) [nicardipine] (10 µM) | 0.0181 | 103% (inactive) |
